According to PubChem BioAssay AID1159580 (chemical genetic matrix, 2015):
“And” between values parts separate entries of the source, which are not always exact repeats. Equal values may be shown once. Among all 5,500 compounds or so, about 2,000 (36%) were called active. Another 18% or so got no clear call; they are omitted. Cut-off read from the data, not from the text of the source: active = normalized growth mostly below about 0.91 (no sharp cut-off); inconclusive = no clear call, values can overlap the other calls; inactive = mostly above about 0.92. This is one part of the list.

Assay: chemical genetic growth profiling, strain panel (AID 1159580);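 note: tested at 20 µM; growth read once vehicle control cultures reached saturation at 30 °C; 1 = growth at the plate median or of vehicle wells; lower values mean less growth of the strain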
Conditions: growth OD

Measured: normalized growth

CNC(=O)Oc1ccc2c(c1)C1(C)CCN(C)C1N2C (centres undefined)
inactive: S. cerevisiae deletion strains, locus YAL013W, strain DEP1, active compounds read low 0.999 | S. cerevisiae deletion strains, locus YAL040C, strain CLN3, active compounds read low 0.99 | S. cerevisiae deletion strains, locus YBR021W, strain FUR4, active compounds read low 1.04 and 1.03 | S. cerevisiae deletion strains, locus YBR229C, strain ROT2, active compounds read low 1 and 1.01 | S. cerevisiae deletion strains, locus YCL029C, strain bik1, active compounds read low 0.991 and 1.01 | S. cerevisiae deletion strains, locus YCL061C, strain MRC1 (second series), active compounds read low 0.978 | S. cerevisiae deletion strains, locus YDL035C, strain GPR1, active compounds read low 1.01 and 1 | S. cerevisiae deletion strains, locus YDL074C, strain BRE1, active compounds read low 1.01 and 1 | S. cerevisiae deletion strains, locus YDL101C, strain DUN1, active compounds read low 0.994 and 0.998 | S. cerevisiae deletion strains, locus YDL134C, strain PPH21, active compounds read low 1.06 and 1 | S. cerevisiae deletion strains, locus YDL185W, strain tfp1, active compounds read low 0.966 and 1.01 | S. cerevisiae deletion strains, locus YDL192W, strain arf1, active compounds read low 1.02 and 1.01 | S. cerevisiae deletion strains, locus YDR101C, strain arx1, active compounds read low 0.98 and 1.01 | S. cerevisiae deletion strains, locus YDR150W, strain NUM1, active compounds read low 1.01 | S. cerevisiae deletion strains, locus YDR162C, strain NBP2, active compounds read low 1.01 and 0.986 | S. cerevisiae deletion strains, locus YDR318W, strain mcm21, active compounds read low 1.02 and 1.01 | S. cerevisiae deletion strains, locus YDR363W, strain ESC2, active compounds read low 0.964 | S. cerevisiae deletion strains, locus YDR388W, active compounds read low 0.994 and 1.01 | S. cerevisiae deletion strains, locus YDR502C, strain sam2, active compounds read low 0.993 and 0.995 | S. cerevisiae deletion strains, locus YEL061C, strain CIN8, active compounds read low 1 and 1.01 | S. cerevisiae deletion strains, locus YER002W, strain NOP16, active compounds read low 0.993 | S. cerevisiae deletion strains, locus YER110C, active compounds read low 0.972 and 1.02 | S. cerevisiae deletion strains, locus YER155C, strain BEM2, active compounds read low 0.995 and 1.01 | S. cerevisiae deletion strains, locus YER167W, strain BCK2, active compounds read low 0.996 and 1.02 | S. cerevisiae deletion strains, locus YGL078C, strain dbp3, active compounds read low 1.01 | S. cerevisiae deletion strains, locus YGL086W, strain mad1, active compounds read low 0.957 and 1.01 | S. cerevisiae deletion strains, locus YGL248W, strain PDE1, active compounds read low 1.02 and 1.01 | S. cerevisiae deletion strains, locus YGR078C, strain PAC10, active compounds read low 1 and 0.991 | S. cerevisiae deletion strains, locus YGR135W, strain pre9, active compounds read low 1.04 and 0.982 | S. cerevisiae deletion strains, locus YGR229C, strain SMI1, active compounds read low 0.977 | S. cerevisiae deletion strains, locus YGR252W, strain gcn5, active compounds read low 1.2 and 0.984 | S. cerevisiae deletion strains, locus YHR030C, strain SLT2, active compounds read low 0.998 and 1.01 | S. cerevisiae deletion strains, locus YHR079C, strain IRE1 (second series), active compounds read low 0.976 and 1.02 | S. cerevisiae deletion strains, locus YHR094C, strain hxt1, active compounds read low 0.991 and 1.01 | S. cerevisiae deletion strains, locus YHR129C, strain ARP1, active compounds read low 1 and 1.02 | S. cerevisiae deletion strains, locus YHR200W, strain rpn10, active compounds read low 0.995 and 1.01 | S. cerevisiae deletion strains, locus YIL066C, strain RNR3, active compounds read low 1 and 1.01 | S. cerevisiae deletion strains, locus YIL073C, strain SPO22, active compounds read low 0.935 and 1.03 | S. cerevisiae deletion strains, locus YIL125W, strain kgd1, active compounds read low 0.995 and 1.02 | S. cerevisiae deletion strains, locus YIR030C, strain dcg1, active compounds read low 1 and 1.02 | S. cerevisiae deletion strains, locus YJL095W, strain BCK1, active compounds read low 1.06 and 1.02 | S. cerevisiae deletion strains, locus YJL134W, strain LCB3, active compounds read low 0.997 and 1 | S. cerevisiae deletion strains, locus YJL168C, strain set2, active compounds read low 0.983 and 1.01 | S. cerevisiae deletion strains, locus YJL187C, strain SWE1 (second series), active compounds read low 1.01 and 1 | S. cerevisiae deletion strains, locus YJR043C, strain POL32, active compounds read low 1.02 and 1.04 | S. cerevisiae deletion strains, locus YJR075W, strain HOC1, active compounds read low 0.98 and 0.984 and 0.995 | S. cerevisiae deletion strains, locus YKL009W, strain mrt4, active compounds read low 1.02 and 1.04 | S. cerevisiae deletion strains, locus YKL068W, active compounds read low 0.976 and 1 | S. cerevisiae deletion strains, locus YKL085W, strain MDH1 (second series), active compounds read low 0.98 and 1.02 | S. cerevisiae deletion strains, locus YKL085W, strain MDH1, active compounds read low 0.98 and 1.02 | S. cerevisiae deletion strains, locus YKL190W, strain CNB1, active compounds read low 1.01 | S. cerevisiae deletion strains, locus YKR001C, strain vps1, active compounds read low 1 and 1.02 | S. cerevisiae deletion strains, locus YLR039C, strain RIC1, active compounds read low 1.11 and 1.07 | S. cerevisiae deletion strains, locus YLR058C, strain SHM2, active compounds read low 1.02 and 1.01 | S. cerevisiae deletion strains, locus YLR102C, strain apc9, active compounds read low 0.974 and 1.02 | S. cerevisiae deletion strains, locus YLR262C, strain YPT6, active compounds read low 1.14 and 1.01 | S. cerevisiae deletion strains, locus YLR268W, strain sec22, active compounds read low 0.995 and 0.998 | S. cerevisiae deletion strains, locus YLR330W, strain CHS5, active compounds read low 1 and 1.01 | S. cerevisiae deletion strains, locus YLR342W, strain FKS1 (second series), active compounds read low 1.03 and 1.05 | S. cerevisiae deletion strains, locus YLR371W, strain rom2, active compounds read low 0.979 and 1.02 | S. cerevisiae deletion strains, locus YLR418C, strain cdc73, active compounds read low 1 and 0.92 | S. cerevisiae deletion strains, locus YML016C, strain PPZ1, active compounds read low 0.99 and 1.01 | S. cerevisiae deletion strains, locus YML032C, strain rad52, active compounds read low 1.04 and 1.02 | S. cerevisiae deletion strains, locus YML124C, strain tub3, active compounds read low 0.992 and 1 | S. cerevisiae deletion strains, locus YMR078C, strain ctf18, active compounds read low 0.981 and 1.02 | S. cerevisiae deletion strains, locus YMR223W, strain ubp8, active compounds read low 1.03 and 1.02 | S. cerevisiae deletion strains, locus YMR263W, strain SAP30, active compounds read low 0.983 and 0.988 | S. cerevisiae deletion strains, locus YMR307W, strain GAS1, active compounds read low 1 and 1.24 and 1.1 | S. cerevisiae deletion strains, locus YNL067W, strain RPL9B, active compounds read low 0.993 and 1 | S. cerevisiae deletion strains, locus YNL128W, strain TEP1, active compounds read low 0.977 and 0.975 | S. cerevisiae deletion strains, locus YNL153C, strain GIM3, active compounds read low 1 | S. cerevisiae deletion strains, locus YNL175C, strain NOP13, active compounds read low 1.01 | S. cerevisiae deletion strains, locus YNL197C, strain WHI3, active compounds read low 1 | S. cerevisiae deletion strains, locus YNL224C, strain SQS1, active compounds read low 0.999 | S. cerevisiae deletion strains, locus YNL233W, strain BNI4, active compounds read low 0.999 and 0.995 | S. cerevisiae deletion strains, locus YNL250W, strain rad50, active compounds read low 0.94 and 1.02 | S. cerevisiae deletion strains, locus YNL271C, strain bni1, active compounds read low 0.994 and 1.02 | S. cerevisiae deletion strains, locus YNL298W, strain CLA4, active compounds read low 0.993 and 1.02 | S. cerevisiae deletion strains, locus YNL307C, strain MCK1, active compounds read low 0.989 and 1.01 | S. cerevisiae deletion strains, locus YNL322C, strain KRE1, active compounds read low 0.961 and 0.998 and 1.01 | S. cerevisiae deletion strains, locus YNR052C, strain pop2, active compounds read low 1.01 and 1.02 | S. cerevisiae deletion strains, locus YOL006C, strain TOP1, active compounds read low 0.949 and 0.93 | S. cerevisiae deletion strains, locus YOL012C, strain htz1 1.18 and 1.01 | S. cerevisiae deletion strains, locus YOL147C, strain pex11, active compounds read low 0.995 and 1.01 | S. cerevisiae deletion strains, locus YOR061W, strain CKA2, active compounds read low 1 and 1.01 | S. cerevisiae deletion strains, locus YOR069W, strain VPS5, active compounds read low 0.996 and 1.01 | S. cerevisiae deletion strains, locus YOR083W, strain WHI5 (second series), active compounds read low 1.01 | S. cerevisiae deletion strains, locus YOR136W, strain idh2, active compounds read low 0.979 and 1.01 | S. cerevisiae deletion strains, locus YOR144C, strain elg1, active compounds read low 1 and 1.01 | S. cerevisiae deletion strains, locus YOR184W, strain ser1, active compounds read low 1.05 and 1.06 | S. cerevisiae deletion strains, locus YOR316C, strain cot1, active compounds read low 0.988 and 1.02 | S. cerevisiae deletion strains, locus YPL055C, strain LGE1, active compounds read low 0.987 | S. cerevisiae deletion strains, locus YPL241C, strain CIN2, active compounds read low 1.01 | S. cerevisiae deletion strains, locus YPR119W, strain clb2, active compounds read low 0.984 and 1.01 | S. cerevisiae deletion strains, locus YPR141C, strain kar3, active compounds read low 0.981 and 1.02 | S. cerevisiae deletion strains, locus YPR163C, strain tif3, active compounds read low 0.992 and 1.01 | S. cerevisiae deletion strains, locus YPR167C, strain met16, active compounds read low 0.999 and 1.02 | S. cerevisiae deletion strains, strain wtn01, active compounds read low 0.962 and 1 | S. cerevisiae strains, strain wild type, active compounds read low 1.01
